# Reference: PubChem BioAssay (NCATS)
# Records with an inconclusive call do not appear. A number with no mark means an inactive call. The source made the active and inactive calls. Calls come from the whole dose curve; as a rule, active = well fitted inhibition curve with a large enough effect; inconclusive = small, poorly fitted or top-dose-only effect; inactive = no such curve, though single readings can be large or run the other way.
# Test system: Zika virus NS2B-NS3 protease (linked construct)
# Test: Primary screen NINDS Rhodamine qHTS for Zika virus inhibitors (AID 1347160); note: nearly all actives have a fitted effect of over 55% in size
# Details: purified NS2B-NS3 protease, Rhodamine110 substrate fluorescence; series mostly up to 57.1 µM; activity change, negative = inhibition: at the top concentration
# Summary of the method: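 Rhodamine110-peptide cleavage (1.5 µM substrate) by 25 nM linked NS2B-NS3 enzyme at pH 8.0 (Tris, Tween 20), after 15 min RT preincubation with compounds; 15-min fluorescence change normalized to controls and Hill-fitted.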
# % is set by controls: 0 for no effect and ±100 for the full control effect; potency is the fitted concentration of half-maximal effect.
Compound,"activity change, negative = inhibition",Potency,outcome
C=C1C[C@]23C[C@H]1CC[C@H]2C1=C[C@H]2OC(=O)[C@@](C)([C@H]1[C@@H]3C(=O)O)[C@H]2O,12.5% [at 33.1 µM],–,–
C[C@@H]1CC[C@]2(C(=O)O)CC[C@]3(C)C(=CCC4[C@@]5(C)C[C@@H](O)[C@H](O)[C@@](C)(CO)C5CC[C@]43C)C2[C@]1(C)O (stereo not given in full),-17.5% [at 33.1 µM],–,–
O=C(/C=C\c1ccc(O)cc1)N[C@@H](Cc1ccc(O)cc1)C(=O)O,–,12.6 µM (active),–
COc1ccc(C[C@H](N)C(=O)N[C@@H]2[C@H](O)[C@H](n3cnc4c(N(C)C)ncnc43)O[C@@H]2CO)cc1,75.6%,–,–
Cc1cc(C)c(Nc2ccnc(Nc3ccc(C#N)cc3)n2)c(C)c1,-8.77%,–,–
CC/C=C/CC1=C(CCCCC(CCC(=O)O)OC(C)=O)CCC1=O (stereo not given),–,–,inactive [at 33.1 µM]
C=C1C(=O)OC2/C=C(\CO)CC/C=C(\C=O)CC(OC(=O)CC(C)C)C12 (stereo not given),7.51% [at 33.1 µM],–,–
COC(=O)C1=CO[C@@H](O[C@@H]2O[C@H](CO[C@@H]3O[C@H](COC(=O)/C=C/c4cc(OC)c(O)c(OC)c4)[C@@H](O)[C@H](O)[C@H]3O)[C@@H](O)[C@H](O)[C@H]2O)[C@@H]2C(CO)=CC[C@H]12,-2.01% [at 15.1 µM],–,–
C=CC1C(OC2OC(CO)C(O)C(O)C2O)OC=C(C(=O)OC)C1CC(=O)OCC1C(C)C(O)CC1C(CO)COC(=O)CC1C(C(=O)O)=COC(OC2OC(CO)C(O)C(O)C2O)/C1=C\C (stereo not given),–,–,inactive [at 15.1 µM]
CCC(O)C(C)C1CCC(C(C)C(=O)O)O1 (stereo not given),-5.36%,–,–
CC12CCC(=O)C=C1C(O)CC1C2C(O)CC2(C)C1CC[C@]2(O)C(=O)CO (stereo not given in full),17.1% [at 15.1 µM],–,–
C=C(C(=O)O)[C@@H]1CC[C@@]2(C)CC[C@H](O)[C@@]2(C(C)=O)C1,0.306%,–,–
CC12CCC(OC3OC(CO)C(O)C(OC4OC(CO)C(O)C(O)C4O)C3O)CC1=CCC1C2CCC2(C)/C(=C3/COC(=O)C3)CCC12O (stereo not given),18.4% [at 15.1 µM],–,–
O=C1NC(Cc2ccccc2)C(=O)N2CCCC12 (stereo not given),-12.9%,–,–
CC1=CC(=O)C2(OC3OC(C)C(O)C(OC(=O)/C=C/c4ccccc4)C3O)C=COC(OC3OC(CO)C(O)C(O)C3O)C12 (stereo not given),-15.7% [at 15.1 µM],–,–
CC1(C)CCC2(C(=O)OC3OC(CO)C(O)C(O)C3O)CCC3(C)C(=CCC4C5(C)CCC(O)C(C)(C(=O)O)C5CCC43C)C2C1O (stereo not given),-18.6% [at 15.1 µM],–,–
CC(=O)O[C@H]1C[C@@](O)(C(C)C)C2[C@@H](OC(=O)c3ccc(O)cc3)C[C@@]3(C)O[C@H]3C[C@]21C (stereo not given in full),-6.41% [at 33.1 µM],–,–
Cc1nc(Nc2n[nH]c3c2CN(C(=O)NC(CN(C)C)c2ccccc2)C3(C)C)c2sccc2n1 (stereo not given),–,–,inactive
CC(C)S(=O)(=O)NC[C@H](C)c1ccc(NC(=O)c2cc(F)cc(F)c2)cc1,16.2%,–,–
O=C(CCc1nnc2n(Cc3ccc(Cl)cc3)c(=O)c3ccccc3n12)NCCC1=CCCCC1,–,–,inactive

Compound,"activity change, negative = inhibition",Potency,outcome
C=C(C(=O)O)C1CCC2(C)CCCC(C)(O)C2C1 (stereo not given),3.28%,–,–
CC(=O)CCC1=C(C)C(O[C@@H]2O[C@H](CO)[C@@H](O)[C@H](O)[C@H]2O)C(O)CC1(C)C (stereo not given in full),1.44% [at 33.1 µM],–,–
CO[C@H]1/C=C/C=C/C=C/C[C@H](OC(=O)[C@@H](C)NC(=O)C2CCCCC2)[C@H](C)[C@@H](O)/C(C)=C/CCc2cc(O)cc(c2)NC(=O)C1,-15.5% [at 15.1 µM],–,–
Nc1nc2c(c(=O)[nH]1)C[C@@H](CCc1ccc(C(=O)N[C@@H](CCC(=O)O)C(=O)O)cc1)CN2,30%,–,–
CC(C)=CC/C=C(\C)[C@H]1CC[C@]2(C)[C@@H]1[C@H](O)C[C@@H]1[C@@]3(C)CC[C@H](O)C(C)(C)[C@@H]3[C@@H](O[C@@H]3O[C@H](CO)[C@@H](O)[C@H](O)[C@H]3O)C[C@]12C,-0.764%,–,–
C=C1C(=O)O[C@H]2C1[C@H](OC(=O)/C(=C/CO)COC(=O)/C(C)=C/CO)CC(=C)[C@@H]1CC(=O)[C@@H](C)[C@@H]12 (stereo not given in full),–,–,inactive [at 33.1 µM]
CNC(C)C(=O)NC(C(=O)N1CCCC1c1nc(C(=O)c2ccc(F)cc2)cs1)C1CCCCC1 (stereo not given),55%,–,–
C/C=C/c1ccc2oc(-c3ccc(O)c(OC)c3)c(C)c2c1,-18.8%,–,–
CN1CCN(C(=O)c2ccc3cc(CCNc4ncnc5ccc(C#N)cc45)ccc3c2)CC1,29.9%,–,–
COc1ccc(Oc2cc(C)c(-c3csc(NC(=O)c4ccncc4)n3)c(C)c2)cc1,-5.62%,–,–
COc1ccc(/C=C/C(=O)O[C@@H]2[C@@H](O)[C@@H](O)[C@H](O[C@@H]3C=C(CO)[C@H]4[C@H](O[C@@H]5O[C@H](CO)[C@@H](O)[C@H](O)[C@H]5O)OC=C[C@H]43)O[C@H]2C)cc1O,-21.6% [at 15.1 µM],–,–
C[C@@H]1C[C@@H]2O[C@H]2/C=C\C=C\C(=O)Cc2c(Cl)c(O)cc(O)c2C(=O)O1,-15.4% [at 33.1 µM],–,–
CNC(=O)c1ccccc1Nc1cc(Nc2ccc(N3CCOCC3)cc2OC)ncc1C(F)(F)F,139%,–,–
NC(=O)[C@H](O[C@@H]1O[C@H](CO)[C@@H](O)[C@H](O)[C@H]1O)c1ccccc1,-24.5% [at 33.1 µM],–,–
C[C@@H](O)[C@H](NC(=O)c1ccc(C#Cc2ccc(CN3CCOCC3)cc2)cc1)C(=O)NO,16%,–,–
CC1(C)CCCC2(C)C(C(=O)O)=CCC12 (stereo not given),20.7%,–,–
NC1(C(=O)NC(CCO)c2ccc(Cl)cc2)CCN(c2ncnc3[nH]ccc23)CC1 (stereo not given),-10.4%,–,–
Nc1nc(Nc2ccc(S(N)(=O)=O)cc2)n(C(=S)Nc2c(F)cccc2F)n1,33.8%,–,–
CC(C)C[C@H](CC(=O)NO)C(=O)N[C@H](C(=O)N[C@@H](C)C(=O)NCCN)C(C)(C)C,-11.4% [at 10.7 µM],–,–
C/C=C/C=C/[C@@H]1O[C@](O)([C@H](CC)C(=O)NC/C=C/C=C(\C)[C@@H](OC)[C@@H](C)C2OC(/C=C/C=C/C=C(\C)C(=O)c3c(O)cc[nH]c3=O)[C@H](O)[C@@H]2O)[C@H](O)[C@H](O)C1(C)C (stereo not given in full),–,–,inactive [at 15.1 µM]
